Bioassay records: PubChem BioAssay, The Scripps Research Institute Molecular Screening Center
An excerpt weighted towards active compounds, which were near 3.4% of everything screened.
TEAD-YAP inh = TEAD-YAP interaction inhibition; HEK-TIYL cells, TEAD-Gal4/YAP UAS-luciferase luminescence; inhibition, % at 9.12 µM; 640,000 compounds, 1.4% hits; AID 1259422; in the data active = inhibition above about 32%
GPR151 activ = human GPR151 activation | Q8TDV0 | 650,000 compounds, 1% hits | PathHunter beta-arrestin GPR151 cells, luminescence | activation, % at 11.2 µM | AID 1508602; in the data active = activation above about 4.9%
MITF inh = inhibitors of human MITF; O75030; 650,000 compounds, 0.91% hits; inhibition, % at 2.6 µM; AlphaScreen MITF homodimerization, bead proximity signal; in the data active = inhibition above about 50%
FBW7 activator = activators of human E3 ligase FBW7; AlphaScreen FBW7–phospho-cyclin E peptide binding, activator screen; normalized activity (activation), % at 26.1 µM; 650,000 compounds, 0.13% hits; in the data active = normalized activity above about 1.9%;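 note: purified mutant Fbw7 with reduced substrate affinity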
GPR151 conf act = confirmation of human GPR151 activators | shares compounds with GPR151 activ | GPR151 PathHunter beta-arrestin cells, luminescence, 90 min; % of EA-reagent control over plate median | activation, % at 11.2 µM | 6,700 tested, under 10 active | AID 1508609;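 active = mean percent activation across replicates above the confirmation screen cutoff of 4.91%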
GPR119 ag = counter-screen for GPR151 activators: effect on human GPR119. 6,700 compounds, 0.3% hits. shares compounds with GPR151 activ. activation, % at 11.2 µM. GPR119 PathHunter beta-arrestin cells, luminescence, 90 min; 0 = compound-well median, 100 = enzyme-acceptor control;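 active = mean percent activation in the counterscreen above 29.09%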;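 note: counterscreen on off-target GPR119 to flag nonselective hits from the GPR151 activator screen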
Target sequence (Q8TDV5 whole entry, looked up): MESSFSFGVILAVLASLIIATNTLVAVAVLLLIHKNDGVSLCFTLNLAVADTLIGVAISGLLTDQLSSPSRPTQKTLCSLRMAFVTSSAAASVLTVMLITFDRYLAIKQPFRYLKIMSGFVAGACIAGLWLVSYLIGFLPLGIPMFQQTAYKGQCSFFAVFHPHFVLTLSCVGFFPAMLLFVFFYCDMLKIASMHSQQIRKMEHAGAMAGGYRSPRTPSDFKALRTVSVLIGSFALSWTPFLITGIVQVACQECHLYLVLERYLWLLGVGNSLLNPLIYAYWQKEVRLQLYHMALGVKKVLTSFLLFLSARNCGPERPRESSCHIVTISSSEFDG
Of the large screens only hits and unclear results are named; the others gave an inactive call (follow-up assays come after a bar, where shown); ! = a repeat was not active.

O=C(COc1ccccc1)Nc1ccccc1NC(=O)COc1ccccc1	GPR151 activ 5.8 | GPR151 conf act inactive | GPR119 ag inactive
O=C(/C=C/c1cccc(Br)c1)c1cccnc1	none
Fc1ccc(NCn2nnc3ccccc32)cc1Cl	none
Nc1[nH]n(-c2ccccc2)c(=O)c1N=Nc1ccc2[nH]c(=O)[nH]c2c1	none
Cc1oc(-c2ccc(Cl)cc2)nc1CS(=O)CC(=O)NC1CCCCC1 (centres undefined)	GPR151 activ 8.3 | GPR151 conf act inactive | GPR119 ag inactive
Cc1cc2nc(-c3cc(NC(=O)c4cccnc4)ccc3Cl)oc2cc1C	GPR151 activ 5.3 | GPR151 conf act inactive | GPR119 ag inactive
CCN(CC(=O)NC(C)C)C(=O)C(CCSC)NC(=O)c1cccc(C)c1 (centres undefined)	GPR151 activ 6.3 | GPR151 conf act inactive | GPR119 ag inactive
O=C(COC(=O)c1ccc(F)c(S(=O)(=O)N2CCOCC2)c1)c1ccccc1	GPR151 activ 6.1 | GPR151 conf act inactive | GPR119 ag inactive
COc1cccc(C(=O)NCCS(=O)(=O)NCc2ccc(F)cc2)c1	none
COc1cccc(CNC(=O)CCS(=O)(=O)c2ccc3c(c2)SCC(=O)N3)c1	GPR151 activ 11 | GPR151 conf act inactive | GPR119 ag inactive
CC1(C)CC(O)CC(C)(CN=Cc2c(O)n(-c3ccc(Cl)cc3)c(=O)[nH]c2=O)C1 (centres undefined)	none
O=C(c1ccc(Cl)cc1)N(c1ccccc1)C1C=CS(=O)(=O)C1 (centres undefined)	none
O=C(CSc1nc2cc(C(=O)NC3CCCCC3)ccc2c(=O)n1C1CCCCC1)c1ccccc1	none
O=C(O)c1cc(S(=O)(=O)N2CCOCC2)ccc1Cl	none
COc1ccc(-n2nc3cc(C)c(NC(=O)c4cccc(Br)c4)cc3n2)cc1	none
Cc1ccc(NC(=O)COC(=O)CCc2ccco2)cc1C	GPR151 activ 6.3 | GPR151 conf act inactive | GPR119 ag inactive
O=C(COc1ccc(Cl)cc1Br)N/N=C/c1cc([N+](=O)[O-])ccc1O	GPR151 activ 5.1 | GPR151 conf act inactive | GPR119 ag inactive
Cc1oc(-c2ccccc2F)nc1CS(=O)CC(=O)NCc1cccnc1 (centres undefined)	none
O=C(N/N=C/c1cccs1)C1CC(=O)N(c2ccc(Cl)cc2)C1 (centres undefined)	GPR151 activ 11.8 | GPR151 conf act inactive | GPR119 ag inactive
COc1ccc(Nc2nnc(Cc3ccccc3Cl)c(=O)[nH]2)c(OC)c1	GPR151 activ 6.4 | GPR151 conf act inactive | GPR119 ag inactive
O=C(NCc1ccc(F)cc1)c1cc(-c2ccccc2Cl)nc2ccccc12	GPR151 activ 17 | GPR151 conf act inactive | GPR119 ag inactive
O=C(Nc1nc(-c2c[nH]c3ccccc23)cs1)C1CCCC1	none
Cc1nc(NC(=O)/C=C/c2ccc(Cl)c(Cl)c2)sc1C	none
O=C(O)CCCN1C(=O)/C(=C\c2ccccc2)SC1=S	none
Cn1nnc2c(N3CCN(C(=O)COc4ccc5ccccc5c4)CC3)ncnc21	GPR151 activ 5.1 | GPR151 conf act inactive | GPR119 ag inactive
CN(C)CCCN1c2ccccc2CCc2ccc(Cl)cc21	GPR151 activ 10.5! | GPR151 conf act inactive | GPR119 ag inactive
COC(=O)N/N=C\c1ccc(-c2ccccc2Cl)o1	none
O=S(=O)(c1cccc2ccccc12)N1CCN(c2ccc(F)cc2)CC1	GPR151 activ 19 | GPR151 conf act inactive | GPR119 ag inactive
O=C(N/N=C/c1c[nH]c2ccccc12)c1ccncc1	none
N#C/C(=C\c1cc2c(cc1[N+](=O)[O-])OCO2)c1ccc(Cl)cc1	none
COc1ccc(CC(=O)Nc2ccc(-c3cn[nH]c3)cc2N2CCN(C)CC2)cc1	none
COc1ccc(C2(CNC(=O)CC(c3ccccc3)c3ccccc3)CCCC2)cc1OC	none
CCc1ccc(NC(=O)CSc2nc3ccccc3c(=O)n2CCc2ccc(OC)c(OC)c2)cc1	none
O=S(c1cc(Cl)cc(Cl)c1O)c1cc(Cl)cc(Cl)c1O	GPR151 activ 6.9 | GPR151 conf act inactive | GPR119 ag inactive
O=C(NCCN1CCOCC1)c1cncc(-c2cccs2)c1	GPR151 activ 7.3 | GPR151 conf act inactive | GPR119 ag inactive
CC(=O)N1C(C(=O)NCc2ccc(F)cc2)CSC12CCN(C)CC2 (centres undefined)	none
CCC(=O)Nc1nnc(SCC(=O)Nc2cccc(Cl)c2)s1	GPR151 activ 8.8 | GPR151 conf act inactive | GPR119 ag inactive
CCOc1cc2[nH]c(=O)n(CCCC(=O)NC(C)C)c(=O)c2cc1OCC	none
CC(=O)Nc1ccc(OCCn2c(C)c(C=C3C(=O)NC(=O)NC3=O)c3ccccc32)cc1	GPR151 activ 6.4 | GPR151 conf act inactive | GPR119 ag inactive
CCN(CC)S(=O)(=O)c1ccc(F)c(C(=O)Nc2ccc(C(C)C)cc2)c1	none
Cc1ccc(-c2nnc(Nc3ccc4c(c3)OCO4)c3ccccc23)cc1S(=O)(=O)N1CCOCC1	none
O=C(Cc1ccccc1)NS(=O)(=O)c1ccc(N=NN2CCCCC2)cc1	GPR151 activ 7.3 | GPR151 conf act inactive | GPR119 ag inactive
CCCCCC(=O)Nc1ccc(S(=O)(=O)Nc2nccc(C)n2)cc1	GPR151 activ 5.5 | GPR151 conf act inactive | GPR119 ag inactive
CCN1C(=O)c2cccc3c(NC(=O)c4ccc(F)cc4)ccc1c23	none
COc1cc(/C=N/Nc2nnc(C(C)(C)C)c(=O)[nH]2)cc(OC)c1OC	GPR151 activ 6.1 | GPR151 conf act inactive | GPR119 ag inactive
COc1ccc(C2(C(=O)N3CCCC(n4nc(-c5cccs5)ccc4=O)C3)CC2)cc1 (centres undefined)	none
Cc1ccc(-c2ncnn2-c2sc3c(c2C#N)CCCCC3)cc1	none
CC(C)OC(=O)/C(C#N)=C/c1ccc([N+](=O)[O-])o1	none
CC(C)/C(=N\NC(N)=S)c1ccccc1	GPR151 activ 6.5 | GPR151 conf act inactive | GPR119 ag inactive
Cc1ccc(CNC(=O)Cc2c(C(=O)O)[nH]c3ccc(Cl)cc23)o1	none
CCC(=O)NNc1nc2ccc(OC)cc2s1	GPR151 activ 6.3 | GPR151 conf act inactive | GPR119 ag inactive
O=C(O)CCC(=O)N1N=C(c2c(-c3ccccc3)c3cc(Br)ccc3[nH]c2=O)CC1c1ccco1 (centres undefined)	GPR151 activ 5.4 | GPR151 conf act inactive | GPR119 ag inactive
Cc1cc(S(=O)(=O)NCC(C)C)ccc1OCC(=O)Nc1cccc([N+](=O)[O-])c1	none
Cc1ccc(S(=O)(=O)N(CC(O)Cn2nc(C)cc2C)c2cccc([N+](=O)[O-])c2)cc1 (centres undefined)	GPR151 activ 5.8 | GPR151 conf act inactive | GPR119 ag inactive
COc1cc2nc(CN3CCCCCCC3)[nH]c(=O)c2cc1OC	none
COCCNC(=O)c1ccc(CSc2ccccc2)cc1	none
